Experimental data: PubChem BioAssay
The source made the active and inactive calls.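 The calls were made as follows, unless noted: active = visual image review flags a hit and inhibition of aggregation exceeds 20%; inconclusive = visual hit but inhibition at or below 20%; inactive = no hit on visual image review.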

Experiments:
[1] = inhibitors of TNFa-induced NFkB p65 translocation, primary screen, imaging, HUVEC, MLSMR starter and 10KST1 sets (AID 438;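 active = inhibition above 20% together with a positive visual image hit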;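 also: compound added about 3h40 before a 20 min TNFalpha stimulation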;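 as to inhibition: signal is the nuclear over cytoplasmic p65 intensity ratio per well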); conditions: HUVEC TNFa-induced p65 nuclear translocation; cell count: measured here: nuclei count (cytotoxicity indicator), at 2.08 µM; inhibition: at 2 µM, stronger effect = higher value, 0% TNFa-plus-vehicle, 100% no-TNFa wells
[2] = inhibitors of mutant huntingtin aggregation, primary screen, imaging, exon1htt(103Q)mCFP cells, high-content imaging (AID 483); conditions: exon1htt(103Q)mCFP cell line, aggregate imaging, at 2 µM; inhibition of aggregation: stronger effect = higher value; nuclei count: measured here: cell count, toxicity;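 also: compound exposure lasted 3 days before fixation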;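 as to nuclei count: percent of the per-plate median nuclei count of sample wells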
[3] = inhibitors of E-selectin induction by TNFa, primary screen, imaging, HUVEC, immunofluorescence, MLSMR starter and 10KST1 sets (AID 487;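 active = visually confirmed hit in the image check and inhibition above 20%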;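 as to inhibition: signal is fraction of cell area covered by stained E-selectin grains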;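 as to nuclei count: 100% = median nuclei count of all wells on the same plate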); conditions: HUVEC TNFalpha-induced E-selectin immunofluorescence imaging, at 2 µM; inhibition: stronger effect = higher value; nuclei count: measured here: cell number, toxicity
[4] = molecular target: Voltage-gated potassium channel subunit beta-2 (Rattus norvegicus) (UniProt P62483); assay: KvBeta enzyme negative modulators, primary screen, biochemical, NADPH fluorescence (AID 622;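 active = fluorescence slope higher than the sample average by over 3 SD, cut at about -0.22 in these data, passing the limit was not always enough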;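 also: slope of raw intensity against log time taken from 70 to 1610 s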); conditions: recombinant KvBeta, 4-cyanobenzaldehyde reduction, at 10 µM, stronger effect = higher value
[5] = molecular target: Voltage-gated potassium channel subunit beta-2 (Rattus norvegicus) (UniProt P62483); assay: KvBeta positive modulators, primary screen, biochemical, NADPH fluorescence (AID 623;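 active = NADPH fluorescence slope more negative than the mean of all samples by about 3 SD, 99.7% confidence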;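 also: fluorescence intensity change per second fitted from 20 to 320 s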); conditions: Recombinant KvBeta, NADPH fluorescence decrease slope, 10 min; at 10 µM; stronger effect = lower value
[6] = molecular target: Alpha-2C adrenergic receptor (Homo sapiens) (UniProt P18825); assay: modulators of alpha2C/GIRK thallium flux, primary screen, cell-based, HEK293 alpha2C/GIRK1/2 (AID 624;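 active = fluorescence slope after compound addition differing from the mean of all screened samples at 99.7% confidence, in either direction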;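 also: slope of fluorescence ratio to pre-addition baseline per second over 15 to 24 s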); conditions: thallium flux BTC fluorescence, at 10 µM, actives lie on both sides
[7] = inhibitors of Sendai virus-induced IRF3 signaling, primary screen, TLR/RLR signaling modifier project, cell-based, Sendai virus stimulus, luciferase, 10K MLSCN set (AID 602276;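 active = inhibition at or above 50% at 10 µM; inactive = inhibition below 50%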;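 also: firefly luciferase from ISG56 promoter only with Renilla not read in this screen; 0% = Sendai virus plus DMSO and 100% = medium plus DMSO without virus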); conditions: HEK293 RL24 IRF3 luciferase reporter, at 10 µM, stronger effect = higher value
[8] = inhibitors of poly I:C-induced TLR3 signaling, primary screen, cell-based, poly I:C stimulus, luciferase, 10K MLSCN set (AID 602277;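 active = inhibition of the reporter signal at or above 50%; inactive = inhibition below 50%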); conditions: HEK293-TLR3 RL24 IRF3 luciferase reporter, at 10 µM, stronger effect = higher value

Sequence of Voltage-gated potassium channel subunit beta-2 (Rattus norvegicus) (P62483 whole entry, looked up): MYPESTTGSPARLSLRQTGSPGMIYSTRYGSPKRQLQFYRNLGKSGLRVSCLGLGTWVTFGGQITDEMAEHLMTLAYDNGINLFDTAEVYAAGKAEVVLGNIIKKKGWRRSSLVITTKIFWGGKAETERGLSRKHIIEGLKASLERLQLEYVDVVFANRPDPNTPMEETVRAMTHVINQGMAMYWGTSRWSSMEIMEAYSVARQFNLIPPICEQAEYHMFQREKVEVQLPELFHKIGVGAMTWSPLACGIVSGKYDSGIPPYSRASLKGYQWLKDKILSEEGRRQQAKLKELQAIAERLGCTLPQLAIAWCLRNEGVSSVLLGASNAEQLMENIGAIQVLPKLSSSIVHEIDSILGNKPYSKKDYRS
Sequence of Alpha-2C adrenergic receptor (Homo sapiens) (P18825 whole entry, looked up): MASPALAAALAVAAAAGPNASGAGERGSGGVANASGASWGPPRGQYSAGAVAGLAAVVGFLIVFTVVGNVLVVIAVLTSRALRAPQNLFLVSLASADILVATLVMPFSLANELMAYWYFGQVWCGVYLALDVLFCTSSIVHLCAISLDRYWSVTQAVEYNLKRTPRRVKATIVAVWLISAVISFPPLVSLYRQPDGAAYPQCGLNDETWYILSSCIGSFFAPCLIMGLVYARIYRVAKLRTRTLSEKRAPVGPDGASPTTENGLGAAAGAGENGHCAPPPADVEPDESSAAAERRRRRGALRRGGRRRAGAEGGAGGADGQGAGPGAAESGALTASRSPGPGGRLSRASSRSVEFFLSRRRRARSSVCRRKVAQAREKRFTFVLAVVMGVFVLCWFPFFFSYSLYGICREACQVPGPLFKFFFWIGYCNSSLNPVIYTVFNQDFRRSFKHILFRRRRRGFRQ

Compound	cell count [1]	inhibition [1]	inhibition of aggregation [2]	nuclei count [2]	inhibition [3]	nuclei count [3]	fluorescence slope [4]	NADPH fluorescence slope [5]	slope [6]	inhibition [7]	inhibition [8]
O=C(NCCN1CCOCC1)C1CCC(=O)N1Cc1ccccc1Cl (stereo not drawn)	648	-11.4% (inactive)	7.5% (inactive)	92.1%	6.7% (inactive)	87.7%	-0.512 (inactive)	2e-07 (inactive)	0.00614 (inactive)	10.4% (inactive)	21% (inactive)
CCOC(=O)c1[nH]c(C)c(C(=O)Nc2ccc(C)cc2C)c1C	505	5.8% (inactive)	20.1% (inactive)	36.6%	-53.4% (inactive)	103%	-0.585 (inactive)	-1.3e-05 (inactive)	0.00666 (inactive)	1.87% (inactive)	16.3% (inactive)
Cc1onc(-c2ccccc2)c1C(=O)N1CCOCC1	619	-3.5% (inactive)	-7.5% (inactive)	113%	-39.2% (inactive)	106%	-0.327 (inactive)	7.5e-06 (inactive)	0.00368 (inactive)	12.5% (inactive)	20.9% (inactive)
COc1ccccc1NC(=O)CSc1nnc(-c2ccncc2)o1	469	5.3% (inactive)	-7.5% (inactive)	110%	-23.6% (inactive)	117%	-0.506 (inactive)	1.9e-05 (inactive)	0.00395 (inactive)	-2.18% (inactive)	-9.84% (inactive)
O=C(CSc1nnnn1C1CCCC1)Nc1cccc(NC(=O)c2ccco2)c1	747	-15.8% (inactive)	21.9% (inactive)	56.9%	-76.4% (inactive)	132%	-0.329 (inactive)	2.2e-05 (inactive)	0.00506 (inactive)	5.72% (inactive)	9.32% (inactive)
COc1ccc(S(=O)(=O)N(CCN2CCOCC2)Cc2cc(OC)ccc2OC)cc1	426	8.5% (inactive)	-25.8% (inactive)	102%	-100% (inactive)	113%	-0.582 (inactive)	-1.5e-06 (inactive)	0.00508 (inactive)	17.2% (inactive)	33.5% (inactive)
COCCNC(=O)c1ccc(CS(=O)(=O)c2ccc(OC)cc2)o1	636	4.1% (inactive)	-4.8% (inactive)	96.8%	5.3% (inactive)	124%	-0.583 (inactive)	-5.4e-05 (inactive)	0.00675 (inactive)	9.76% (inactive)	25.7% (inactive)
O=C(NCc1cccs1)C(Cc1ccccc1)n1cccc1 (stereo not drawn)	602	-6.3% (inactive)	6.2% (inactive)	95.4%	-25.8% (inactive)	115%	-0.614 (inactive)	-5.2e-05 (inactive)	0.00634 (inactive)	1.52% (inactive)	26.2% (inactive)
Cc1sc2nc(SCc3nc4ccccc4[nH]3)n(Cc3ccco3)c(=O)c2c1C	585	-2.2% (inactive)	17.5% (inactive)	91.4%	8.2% (inactive)	97.3%	-0.59 (inactive)	-2e-05 (inactive)	0.00556 (inactive)	0.73% (inactive)	-54.9% (inactive)
COc1ccc(OC)c(C(=O)CSc2nc3ncccc3[nH]2)c1	238	9.5% (inactive)	16.2% (inactive)	113%	52.6% (inactive)	99.6%	-0.488 (inactive)	-7e-05 (inactive)	0.00695 (inactive)	-7.2% (inactive)	-19.6% (inactive)
CCn1c(SCc2cc(=O)[nH]c3ccccc23)nc2c1c(=O)n(C)c(=O)n2C	350	1% (inactive)	-9.3% (inactive)	93.3%	-38.3% (inactive)	99.2%	-0.336 (inactive)	-3.5e-05 (inactive)	0.00504 (inactive)	4.21% (inactive)	14.7% (inactive)
Cc1ccccc1NC(=O)C1CCCN(S(=O)(=O)c2cccc3cccnc23)C1 (stereo not drawn)	613	6.8% (inactive)	21% (inactive)	71.1%	-45.4% (inactive)	112%	-0.554 (inactive)	1.2e-05 (inactive)	0.00703 (inactive)	1.01% (inactive)	13.7% (inactive)
CCCNC(=O)C1CC(=O)N(c2ccc(OCC(=O)Nc3cc(C)cc(C)c3)cc2)C1 (stereo not drawn)	591	-6.2% (inactive)	-2.7% (inactive)	104%	-6.3% (inactive)	114%	-0.562 (inactive)	-4e-05 (inactive)	0.00634 (inactive)	-3.19% (inactive)	27.9% (inactive)
